Screens deposited in PubChem by The Scripps Research Institute Molecular Screening Center.
S1P2 blocker: S1P2 (human) receptor antagonism; cell-based S1P2 antagonist assay, inhibition at 5 uM; inhibition, % at 5 µM; actives 0.21% (n = 97,000); AID 736; in the data active = inhibition above about 45%;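 also: CRE beta-lactamase reporter cells expressing human S1P2 stimulated with S1P; 0% = agonist at EC80 alone and 100% = agonist plus reference antagonist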
GALR2 ag: agonists of human galanin receptor 2 (GALR2); O43603; GALR2-expressing cells, agonist activation read-out; actives 0.48% (n = 140,000); activation, % (test concentration not listed); in the data active = activation above about 5%, passing the limit was not always enough;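 also: 0% = vehicle buffer wells and 100% = reference agonist at full effect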
Target sequence (O43603 whole entry, looked up): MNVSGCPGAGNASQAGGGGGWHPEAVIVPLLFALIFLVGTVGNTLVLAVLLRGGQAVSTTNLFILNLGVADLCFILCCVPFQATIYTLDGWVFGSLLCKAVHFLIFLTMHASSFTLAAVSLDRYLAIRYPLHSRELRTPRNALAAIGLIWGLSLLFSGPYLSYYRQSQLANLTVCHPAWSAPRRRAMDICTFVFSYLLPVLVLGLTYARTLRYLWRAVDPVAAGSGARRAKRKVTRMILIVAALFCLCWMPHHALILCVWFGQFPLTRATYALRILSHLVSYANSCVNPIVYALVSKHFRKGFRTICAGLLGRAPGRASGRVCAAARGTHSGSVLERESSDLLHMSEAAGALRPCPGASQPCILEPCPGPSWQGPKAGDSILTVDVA
S1P2 ag: S1P2 (human) receptor agonism; S1P2-expressing cell line, agonist reporter read-out; activation, % at 4.5 µM; AID 729; actives 0.46% (n = 97,000); O95136; in the data active = activation above about 16%;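 also: 0% = vehicle low control and 100% = maximal reference agonist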
GALR2 antag: blocks the human galanin receptor 2; inhibition, % at 4 µM; GALR2-expressing cells, antagonist mode; actives 0.39% (n = 140,000); in the data active = inhibition above about 27%;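 also: cells stimulated with galanin 1-16 at roughly its EC80; 0% = agonist challenge control and 100% = basal control without agonist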
GALR2 agon conf: confirmation of human galanin receptor 2 (GALR2) agonists; shares compounds with GALR2 ag; GALR2-expressing cells, agonist activation; activation, % at 5.6 µM; actives 10% (n = 460); AID 864; in the data active = activation above about 8.4%;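 also: 0% = buffer-only vehicle wells and 100% = full reference agonist response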
BLA act counter: counter-screen for GALR2 agonists: beta-lactamase reporter activators; activation, % at 5.6 µM; AID 865; actives 10% (n = 460); CHO NFAT-bla reporter, beta-lactamase FRET activation; shares compounds with GALR2 ag;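 active = activation above the screen-wide mean activation plus 3 SD, cut at about 8% in these data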;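 also: 0% = DMSO with PBS wells and 100% = thapsigargin positive control wells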
* = called active by the depositor; . = no result given. An excerpt weighted towards active compounds, which were near 1.2% of everything screened.

SMILES	S1P2 blocker	GALR2 ag	S1P2 ag	GALR2 antag	GALR2 agon conf	BLA act counter
Cc1nn2cc(-c3ccc(Cl)cc3)nc2s1	26	10	-5	6	0	-2
CC(=O)NCN1CCN(CNC(C)=O)CC1	13	11	-4	6	0	-2
CCOc1ccccc1N=c1oc2cc(O)ccc2cc1C(=O)NCC1CCCO1 (configuration not stated)	-48	66*	18*	-25	2	7
Cc1ccc(S(=O)(=O)N2CCN(c3ccc4nnc(-c5ccccc5)n4n3)CC2)cc1	-15	-2	0	-11	.	.
COc1ccc(-c2nnc(-c3ccc(OCC(C)C)cc3)o2)cc1	0	14*	-3	-4	-1	-2
O=c1ccc(Oc2nc(N3CCCCC3)nc(N3CCCCC3)n2)n[nH]1	-25	0	-4	4	.	.
O=C(/C=C/c1ccco1)Nc1cc(Cl)ccc1C(=O)O	.	12*	.	-8	-1	-2
CCN(CC)CCCNc1cc2n(c(=O)n1)CCc1cc(OC)c(OC)cc1-2	-7	-6	-5	7	.	.
c1nc(NCC2CCCO2)c2[nH]cnc2n1 (configuration not stated)	6	-1	-7	0	.	.
O=C1NC2(CCCCC2)C(=O)N1CCS(=O)(=O)Oc1ccccc1	-13	10	-2	-14	-1	-3
CCOC(=O)/C(=C/c1ccc(N2CCC(c3ccccc3)=N2)cc1)C(C)=O	.	14*	.	9	4	11*
Cc1ccc(Nc2cnn(C34CC5CC(CC(CC(=O)O)(C5)C3)C4)c(=O)c2Cl)cc1	-1	11	-2	-8	-1	-2
Cc1cc(C)nc(/N=C(\N)N2CCCCCC2)n1	.	17*	.	-6	-1	-3
Cc1cc(S(=O)(=O)Nc2ccc(N(C)C)cc2)c(C)s1	6	-1	-5	-16	.	.
Cc1ccc(CNC(=O)CCNC(=O)c2ccc(Br)o2)cc1	-4	28*	-2	-14	-1	-2
Cn1nnnc1SCC(=O)NCCCc1ccccc1	24	12*	-9	-4	0	-2
Cc1cc(C)c(-c2c(O)c3cnn(-c4ccccc4)c3[nH]c2=O)c(C)c1	.	34*	.	9	-1	-4
O=C(Nc1cccc(O)c1)C(Cc1ccccc1)N1C(=O)c2cccc3cccc(c23)C1=O (configuration not stated)	.	10*	.	-2	5	1
Cc1cccn2c(=O)c3cc(C(=O)NCc4cccnc4)c(=N)n(C(C)C)c3nc12	-16	9	8	-9	1	3
COc1ccccc1NC(=S)Nc1ccccn1	.	44*	.	7	-1	-2
O=C(O)CCCC(=O)Nc1ccc(Br)cc1C(=O)O	-9	-1	1	-11	.	.
O=C(Nc1ccc2nc(-c3cccnc3)[nH]c2c1)C1CCCCC1	-12	-1	1	12	.	.
CN=C(NC1CCCCC1)c1ccc(Cl)cc1	.	-1	.	6	.	.
O=C(NCCN1CCOCC1)c1csc2c1CCCC2	-12	0	-2	-17	.	.
Oc1ccccc1/C=N/Nc1ncc(Br)cn1	.	-1	.	8	.	.
SMILES	S1P2 blocker	GALR2 ag	S1P2 ag	GALR2 antag	GALR2 agon conf	BLA act counter
CCOC(=O)N1CCN(C(=O)C2CCN(S(=O)(=O)c3c(C)cc(C)cc3C)CC2)CC1	6	18*	-2	0	-1	-3
CC(C)(C)C1=C(C#N)C(c2ccc3c(c2)OCO3)C(C#N)=C(N)O1 (configuration not stated)	4	-1	-4	1	.	.
O=C(O)c1cccc(NC(=S)NC(=O)C(c2ccccc2)c2ccccc2)c1	20	8	-4	-8	-1	-1
COc1cccc(C2C(C(=O)Nc3ccccc3)=C(C)N=c3s/c(=C/c4ccc(OCC(=O)O)cc4)c(=O)n32)c1 (configuration not stated)	.	1	.	13	.	.
CC1(C)CC(=O)N(c2ccccc2)C1(C)O (configuration not stated)	12	-3	-1	-6	.	.
COc1ccc(CCNC(=O)CSc2nc3ccccc3o2)cc1	-2	-2	-3	-1	.	.
CCn1cc(C2=NOC(C(=O)Nc3cc(C)nn3-c3ccccc3)C2)c(C)n1 (configuration not stated)	.	11*	.	14	0	-2
NC(=O)C1CC(=O)N(c2ccc(OCC(=O)Nc3cccc(C(F)(F)F)c3)cc2)C1 (configuration not stated)	-26	8	-2	-9	-1	-1
